# Measurements: PubChem BioAssay (NCI)
# Compounds without any hit were thinned out: in the full panel of roughly 79,000, 15% have a hit. A number with no mark means an inactive call. Activity calls are given as the source filed them. Rule as the data show it: active = growth inhibition above about 70%; inactive = the rest.
# How the values were obtained:
# [1] = NCI Yeast Anticancer Drug Screen. Data for the rad50 strain (AID 155);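 also: 0% = growth of vehicle-only cultures of the same strain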; settings: S. cerevisiae rad50 strain growth inhibition; at 50.0 µM; stronger effect = higher value
# Method in brief: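 Yeast carrying a defined DNA repair defect were exposed to test compounds, and growth was compared with vehicle-treated controls to give percent inhibition.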
# [2] = NCI Yeast Anticancer Drug Screen. Data for the mec2-1 strain (AID 157); settings: S. cerevisiae mec2-1 strain, at 50.0 µM, stronger effect = higher value
# Method in brief: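 Test agents were screened against the mec2-1 yeast strain, with defined DNA repair or cell cycle alteration. Growth was scored as inhibition against vehicle-only controls.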
# [3] = NCI Yeast Anticancer Drug Screen. Data for the sgs1 mgt1 strain (AID 161);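 also: 0% = growth of cultures given vehicle only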; settings: S. cerevisiae sgs1 mgt1 strain, at 50.0 µM, stronger effect = higher value
# Method in brief: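 Inhibition of yeast growth, normalised to vehicle-treated controls, is reported for a strain bearing genetic alterations in DNA damage repair.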
# [4] = NCI Yeast Anticancer Drug Screen. Data for the cln2 rad14 strain (AID 165);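 also: 0% = growth equal to vehicle treated cultures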; settings: S. cerevisiae cln2 rad14 strain, at 50.0 µM, stronger effect = higher value
# Method in brief: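 Growth of compound-exposed yeast (cln2 rad14 genotype) measured and expressed as inhibition relative to vehicle.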
# [5] = NCI Yeast Anticancer Drug Screen. Data for the bub3 strain (AID 167); settings: S. cerevisiae bub3 mutant strain, at 50.0 µM, stronger effect = higher value
# Method in brief: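 Compounds were applied to a genetically altered yeast strain carrying a cell-cycle control defect. Growth inhibition was scored against vehicle-treated controls.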
# [6] = NCI Yeast Anticancer Drug Screen. Data for the mlh1 rad18 strain (AID 175); settings: S. cerevisiae mlh1 rad18 strain growth inhibition; at 50.0 µM; stronger effect = higher value
# Method in brief: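 In this whole-cell yeast screen, a strain with altered DNA damage repair is challenged with compound, and its growth is measured against matched vehicle-treated controls.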
SMILES,growth inhibition [1],growth inhibition [2] [%],growth inhibition [3],growth inhibition [4] [%],growth inhibition [5] [%],growth inhibition [6]
COc1ccc(C(C)=O)cc1,34.5%,18.8,30.6%,37.1,29.9,18.9%
CCCCNC(=S)SSSSC(=S)NCCCC,-8.45%,-14,-6.05%,-53.5,8.7,-7.55%
CCOC(=O)C(CC)N1C(=O)c2ccccc2S1(=O)=O (stereo unspecified),-16.1%,-10.5,-12.4%,48.2,33.5,-12.6%
OC1(c2ccc(-c3ccc(-c4ccc(C5(O)C(c6ccccc6)=C(c6ccccc6)C(c6ccccc6)=C5c5ccccc5)cc4)cc3)cc2)C(c2ccccc2)=C(c2ccccc2)C(c2ccccc2)=C1c1ccccc1,1.05%,4.4,6.8%,-3.9,-1.8,2%
CCOc1c(N=Nc2ccccc2[N+](=O)[O-])c(C)nn1C(N)=S,-6.5%,-5.95,24.5%,-26.8,-20.9,17.4%
O=c1[nH]c(=S)[nH]c2c1CN(CCCN1CCOCC1)CN2,10.3%,-8.7,-15.8%,3.2,-25.1,5.45%
Cn1cnc([N+](=O)[O-])c1C(=O)NCc1ccccc1,-2.5%,9.1,5.15%,-20.8,-7.35,-9.05%
CCN(CC)c1ccc2cc(C(=O)Nc3cccc4ccccc34)c(=N)oc2c1,14.4%,3.05,-10.2%,-5.45,-25.9,-53.6%
COc1ccc2c(c1)C1c3ccccc3CCN1CCC2 (stereo unspecified),20.8%,20.9,-23.1%,24.1,-8.4,6%
CC(=O)OC1CC2(C)OC(Cc3ccccc32)O1 (stereo unspecified),-37.2%,-3.05,-58.6%,4.4,-23.1,-43.5%
Nc1nc(-c2ccc(S(=O)(=O)O)cc2)cc(=O)[nH]1,-9.6%,-4.5,-10.7%,17.2,-27.4,16.5%
O=[N+]([O-])c1ccc(-c2csc(Nc3ccccn3)n2)o1,81.1% (active),38.3,84.7% (active),31.4,40.8,92.5% (active)
O=C1C(OCc2ccccc2)=C(OCc2ccccc2)C(=O)c2ccccc21,14.2%,3.1,31.6%,10.2,-30.1,36.3%
C[C@]12CCC(=O)C=C1CC[C@@H]1[C@@H]2CC[C@]2(C)C(=O)NC(=O)C[C@@H]12,-1.65%,-15.8,32.6%,24.9,-3,-16.9%
C=CCC1(C(=O)NC)c2ccccc2-c2ccccc21,-8.85%,-6.4,1%,-18.8,43.1,-38.1%
Cc1ccccc1N=Cc1ccc(N(CCC#N)S(=O)(=O)c2ccccc2)cc1,11.7%,-8.3,19.9%,18.7,0.95,15%
CC(=O)OCc1ccc(C)c(COC(C)=O)c1,3.45%,-20.6,-9.4%,3.8,1.1,-9.4%
COc1ccc(Nc2nc(C#N)c(N)s2)cc1,3.75%,-12.6,-0.15%,-0.2,-27,-9.5%
CC(=O)c1ccc(N2C(=O)C3c4[nH]c5ccccc5c4C4CCC(C(C)(C)C)CC4C3C2=O)cc1 (stereo unspecified),42.8%,-2.7,0.5%,63,16,18.4%
O=c1[nH]cnc2c1CNC2,9.5%,-2.5,-10.4%,-65.8,-18.4,1.6%
CNNC(=NS(=O)(=O)c1cc(C#N)c(NNC)cc1S)NNC,6.05%,-3.95,-11.3%,-36.5,-8.45,12.3%

SMILES,growth inhibition [1],growth inhibition [2] [%],growth inhibition [3],growth inhibition [4] [%],growth inhibition [5] [%],growth inhibition [6]
O=C1C(=S)Nc2cccc(F)c21,38%,45,33.2%,-3.65,43.7,33%
Cc1ccc(S(=O)(=O)OC2CCC(C(C)(C)C)C(Cl)C2)cc1 (stereo unspecified),-8%,8.3,3.2%,9.55,3.35,-6.75%
O=c1[nH]nc(Cc2ccccc2)n1/N=C\c1ccccc1,-38.6%,-20.6,-28.1%,-11.3,-16.1,-43.2%
O=[N+]([O-])c1ccc(-c2csc(NCC3CCCO3)n2)cc1 (stereo unspecified),24.3%,-10.6,49.9%,21.1,21.6,17.9%
CCCC1SC(=S)N(c2ccc(Cl)cc2)C1=O (stereo unspecified),17.9%,22.1,26.5%,9.2,-1.55,9.9%
N=C(N)S/C=C/C(=O)O,-18.8%,-17.4,-20.5%,-4.65,-13.8,-19.6%
Cc1cc2nc(C(O)C(O)C(O)C(O)c3nc4cc(C)c(C)cc4[nH]3)[nH]c2cc1C (stereo unspecified),18.9%,3.35,-9.2%,-1.2,-8.65,-0.85%
CCCCN=C(OC1C=CCCC1)SC (stereo unspecified),-12.8%,-25.6,-14.6%,9.95,-4.7,-7.7%
N#CCC(=O)NCCc1c[nH]c2ccccc12,-18.1%,0.2,-14.7%,-32.8,-6.1,-27.8%
CC1CCCC(=O)CC1 (stereo unspecified),7.35%,9.85,-2.85%,16.3,-0.45,6.5%
CCOC(=O)c1[nH]c2cccc3c2c1CC[C@H](NC(=O)C(F)(F)F)C3=O,-5.1%,9.3,10.8%,18.2,0.95,8.3%
O=C(N/C(=C\c1cc(Cl)ccc1Cl)c1nc2ccccc2[nH]1)c1ccccc1,50.2%,8.65,31.9%,25,43.9,42.3%
CCOC(=O)C1Oc2ccccc2O1,11.8%,-14.6,-7%,-41.1,-13.1,-10.8%
CC1CN(C(C)(C)C)CO1 (stereo unspecified),-0.3%,-10.4,-18.6%,8.3,-26.5,-25.6%
Clc1nnc(-c2ccccc2)s1,2.3%,2.85,19.9%,7.85,8.2,9.5%
COc1c2cccc(Cl)c2cc2c(Cl)cccc12,6.3%,-6.15,1.3%,18.8,-11.2,12.5%
Cc1ccc(S(=O)(=O)n2cnc(CC(NC(=O)C3CCC(=O)N3C(=O)OCc3ccccc3)C(=O)N3CCCC3C(=O)NN)c2)cc1 (stereo unspecified),-38.9%,-43.1,-30.8%,-9.95,-30.9,-18.2%
COC1=C(OC)C(=O)c2cc(SC)c(=O)c(SC)cc2C1=O,-54.8%,-29.2,-40.5%,-22.1,-54.6,-60.2%
CCCCCCCCCCCCOP(=O)(O)OP(=O)(O)OCC1OC(n2ccc(N)nc2=O)CC1O (stereo unspecified),27.9%,21.5,27.6%,17.1,22.1,18.2%
O=C1NC(N2CCOCC2)=N/C1=C\c1ccccc1,8%,11.2,-9.8%,-3.65,-1.2,-15.3%
